Test results published in PubChem BioAssay (NCATS).
Inconclusive results are not listed. A call without a number means that no potency is given here. The source made the active and inactive calls. Unless noted, calls follow the shape of the dose curve; as a rule, active = well fitted curve in the direction sought with a large enough effect; inconclusive = small, poorly fitted or top-dose-only effect, or another doubt; inactive = no such curve, though single readings can be large; an effect the other way counts as inactive or inconclusive.

Experiments:
[1] = molecular target: Voltage-gated inwardly rectifying potassium channel KCNH2 (Homo sapiens) (UniProt Q12809); experiment: qHTS Assay for Small Molecule Inhibitors of the Human hERG Channel Activity (AID 588834);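 also: lower thallium flux fluorescence means stronger hERG block; nearly all actives have a fitted effect of over 50% in size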; also: potency is read from the fitted curve at half-maximal effect
Sequence of Voltage-gated inwardly rectifying potassium channel KCNH2 (Homo sapiens) (Q12809 whole entry, looked up): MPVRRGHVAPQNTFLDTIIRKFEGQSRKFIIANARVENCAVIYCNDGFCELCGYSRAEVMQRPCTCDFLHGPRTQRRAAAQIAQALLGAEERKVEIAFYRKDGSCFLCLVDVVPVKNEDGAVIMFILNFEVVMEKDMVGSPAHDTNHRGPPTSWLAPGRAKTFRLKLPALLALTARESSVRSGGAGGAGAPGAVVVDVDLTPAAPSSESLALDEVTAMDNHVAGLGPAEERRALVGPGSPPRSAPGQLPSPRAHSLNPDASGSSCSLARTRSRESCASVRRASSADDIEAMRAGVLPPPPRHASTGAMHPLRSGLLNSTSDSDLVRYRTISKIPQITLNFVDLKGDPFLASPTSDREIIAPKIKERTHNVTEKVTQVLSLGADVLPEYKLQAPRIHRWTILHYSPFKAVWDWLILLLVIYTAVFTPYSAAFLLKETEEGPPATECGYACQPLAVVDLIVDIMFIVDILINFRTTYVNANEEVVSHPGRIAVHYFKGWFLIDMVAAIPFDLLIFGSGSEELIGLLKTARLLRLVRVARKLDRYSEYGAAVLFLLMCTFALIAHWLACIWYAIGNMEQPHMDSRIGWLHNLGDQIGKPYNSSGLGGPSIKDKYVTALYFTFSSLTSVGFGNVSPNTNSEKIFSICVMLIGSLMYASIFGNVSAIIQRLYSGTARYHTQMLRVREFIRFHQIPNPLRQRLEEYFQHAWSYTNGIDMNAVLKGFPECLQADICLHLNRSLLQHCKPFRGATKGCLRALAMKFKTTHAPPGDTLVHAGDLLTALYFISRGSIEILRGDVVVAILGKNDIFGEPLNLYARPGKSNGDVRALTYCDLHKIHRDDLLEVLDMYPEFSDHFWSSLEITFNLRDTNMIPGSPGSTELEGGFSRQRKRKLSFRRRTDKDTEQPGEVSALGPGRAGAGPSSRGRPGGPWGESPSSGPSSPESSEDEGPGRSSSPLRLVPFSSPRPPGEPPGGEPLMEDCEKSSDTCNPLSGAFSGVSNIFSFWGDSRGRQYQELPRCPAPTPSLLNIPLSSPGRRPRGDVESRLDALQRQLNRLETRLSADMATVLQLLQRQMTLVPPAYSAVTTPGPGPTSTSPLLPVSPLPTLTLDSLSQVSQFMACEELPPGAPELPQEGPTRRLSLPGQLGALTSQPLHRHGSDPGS
Summary of the method: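 In hERG-transduced U2OS cells, dye-loaded for 1 hr at room temperature in dark, test compounds incubated 10 min at 37 °C before thallium stimulation. AC50 values derived by Hill modelling of concentration-response.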

[2] = molecular target: Luciferin 4-monooxygenase (Photinus pyralis) (UniProt P08659); experiment: Biochemical firefly luciferase enzyme assay for NPC (AID 624030);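 also: purified P. pyralis luciferase at 10 nM with luciferin and ATP substrate; nearly all actives have a fitted effect of over 70% in size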
Sequence of Luciferin 4-monooxygenase (Photinus pyralis) (P08659 whole entry, looked up): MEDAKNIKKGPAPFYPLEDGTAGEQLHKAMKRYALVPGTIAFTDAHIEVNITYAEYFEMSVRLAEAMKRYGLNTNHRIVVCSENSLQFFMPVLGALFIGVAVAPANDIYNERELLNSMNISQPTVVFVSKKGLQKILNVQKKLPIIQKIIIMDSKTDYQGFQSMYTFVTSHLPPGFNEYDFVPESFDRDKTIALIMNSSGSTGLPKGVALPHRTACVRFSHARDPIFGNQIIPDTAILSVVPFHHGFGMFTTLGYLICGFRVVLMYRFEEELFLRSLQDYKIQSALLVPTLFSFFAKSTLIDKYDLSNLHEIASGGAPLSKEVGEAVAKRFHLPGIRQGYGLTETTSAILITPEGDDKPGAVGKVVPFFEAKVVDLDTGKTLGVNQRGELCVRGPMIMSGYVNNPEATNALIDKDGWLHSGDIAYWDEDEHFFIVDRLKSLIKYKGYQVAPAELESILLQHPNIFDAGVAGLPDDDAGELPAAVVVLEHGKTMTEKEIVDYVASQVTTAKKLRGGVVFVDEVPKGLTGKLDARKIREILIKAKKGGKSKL
Summary of the method: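 Direct inhibition of firefly luciferase enzyme (10 nM final, 50 mM Tris Acetate) assessed by luminescence within 5 minutes. Percent activity scaled between DMSO and PTC124 positive control, with concentration-effect curves classified by fit quality and response.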

[3] = S16 Schwann cell viability assay (CellTiter-Glo assay) (AID 624031);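 also: native untransfected S16 rat Schwann cells; cellular ATP luminescence as a viability measure; nearly all actives have a fitted effect of over 70% in size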
Summary of the method: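 Following overnight culture in 10% FBS DMEM, parental S16 rat Schwann cells are dosed for 24 h at 37 °C. Viability is read as CellTiter-Glo luminescence and expressed as % activity relative to DMSO (0%) and no-cell wells.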

[4] = S16 Schwann cell PMP22 intronic element firefly luciferase assay (AID 624032); also: nearly all actives have a fitted effect of over 30% in size
Summary of the method: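 Luciferase reporter of PMP22 intronic-element expression in stably transfected S16 rat Schwann cells, read by ONE-Glo luminescence after 24 h compound exposure at 37 C. Activity scaled between DMSO (0%) and positive-control PTC124; concentration-effect curves quality-classified.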

[5] = S16 Schwann cell PMP22 intronic element beta-lactamase assay (AID 624044; calls by dose curve; also: nearly all actives have a fitted effect of over 15% in size); details: S16 rat Schwann cells, PMP22 element beta-lactamase FRET, 24 h; ratio activity, negative = inhibition: at 38.3 µM (top of the series)
Summary of the method: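 Beta-lactamase reporter under a PMP22 intronic regulatory element in stable S16 rat Schwann cells; 24 h compound exposure. 460 nm blue signal normalized between DMSO (0%) and potassium clavulanate, with 535 nm FRET tracking viability; curves classed by r2 and response.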

SMILES | Potency [1] | Potency [2] | Potency [3] | Potency [4] | Potency [5]
CN=C(NC#N)Nc1ccc(C2=NNC(=O)CC2C)cc1 (configuration not stated) | inactive | inactive | inactive | inactive | 
OC[C@H]1O[C@@H](n2cnc3c(=S)nc[nH]c32)[C@H](O)[C@@H]1O | inactive |  |  |  | 
CCCSS/C(CCO)=C(\C)N(C=O)Cc1cnc(C)nc1N | 11.2 µM (active) |  |  |  | 
COc1cc(-c2ccc(=O)[nH]n2)ccc1OC(F)F | inactive | inactive | inactive |  | 
OCc1ccccc1O | inactive | inactive | inactive | inactive | 
NC(=O)c1cc[n+](CC2=C(C(=O)[O-])N3C(=O)[C@@H](NC(=O)Cc4cccs4)[C@H]3SC2)cc1 | inactive |  |  |  | 
C[C@]12C=CC(=O)C=C1[C@@H](F)C[C@@H]1[C@@H]2[C@@H](O)C[C@@]2(C)[C@H]1CC[C@]2(O)C(=O)CO | inactive | inactive |  |  | 
CC(C)(CO)[C@@H](O)C(=O)NCCCO | inactive | inactive | inactive | inactive | 
C[C@H](O)C(=O)Nc1c(I)c(C(=O)NC(CO)CO)c(I)c(C(=O)NC(CO)CO)c1I | inactive | inactive | inactive | inactive | 
CC(=O)CC(c1ccc([N+](=O)[O-])cc1)c1c(O)c2ccccc2oc1=O (configuration not stated) | inactive |  |  |  | 
C[C@]12CCC(=O)C=C1[C@@H]1C[C@@H]1[C@H]1[C@@H]3[C@@H]4C[C@@H]4[C@@]4(CCC(=O)O4)[C@@]3(C)CC[C@@H]12 | inactive |  |  |  | 
C[C@]12C=CC(=O)C=C1CC[C@@H]1[C@@H]2[C@@H](O)C[C@@]2(C)[C@H]1CC[C@]2(O)C(=O)CO | inactive |  |  |  | 
CN1CCC[C@@H]1c1cccnc1 | inactive | inactive | inactive | inactive | 
CCCCOc1ccc(C(=O)CCN2CCCCC2)cc1 | 10 µM (active) | inactive | inactive |  | 
COc1cccc(OC)c1C(=O)N[C@@H]1C(=O)N2[C@@H]1SC(C)(C)[C@@H]2C(=O)O | inactive |  |  |  | 
CCOC(=O)[C@H](CCc1ccccc1)N[C@@H](C)C(=O)N1Cc2ccccc2C[C@H]1C(=O)O | inactive |  |  |  | 
CC(=O)[C@H]1CC[C@H]2[C@@H]3C[C@H](C)C4=CC(=O)CC[C@]4(C)[C@H]3[C@@H](O)C[C@]12C | inactive |  |  |  | 
Cc1cc(N)c2cc(NC(=O)Nc3ccc4nc(C)cc(N)c4c3)ccc2n1 | inactive | inactive |  |  | 
C[C@@H]1C[C@H]2[C@@H]3C[C@H](F)C4=CC(=O)C(Cl)=C[C@]4(C)[C@@]3(F)[C@@H](O)C[C@]2(C)[C@@]1(O)C(=O)CO | inactive |  |  |  | 

SMILES | Potency [1] | Potency [2] | Potency [3] | Potency [4] | Potency [5]
CN1CCN(C(c2ccccc2)c2ccccc2)CC1 | inactive | inactive | inactive | inactive | 
C[C@]12CC[C@H]3[C@@H](CCC4=CC(=O)CC[C@@]43C)[C@@H]1CC[C@@H]2C(=O)CO | inactive |  |  |  | 
CC(=O)Oc1ccc(C(=C2CCCCC2)c2ccc(OC(C)=O)cc2)cc1 | inactive | inactive | inactive | inactive | inactive
Cc1cccn2c(=O)c(-c3nnn[nH]3)cnc12 | inactive | inactive | inactive | inactive | 
CCCCc1nc(Cl)c(CO)n1Cc1ccc(-c2ccccc2-c2nn[nH]n2)cc1 | inactive | inactive | inactive | inactive | 
NCCC(O)(P(=O)(O)O)P(=O)(O)O | inactive | inactive | inactive | inactive | 
OC(CCN1CCCCC1)(c1ccccc1)c1ccccc1 | 14.1 µM (active) | inactive | inactive | inactive | 
CCn1cc(C(=O)O)c(=O)c2cnc(N3CCCC3)nc21 | inactive | inactive | inactive | inactive | 
NC(CO)(CO)CO | inactive | inactive | inactive | inactive | 
CC(C)=CCC1C(=O)N(c2ccccc2)N(c2ccccc2)C1=O | inactive | inactive | inactive | inactive | inactive
C[C@@H]1C[C@H]2[C@@H]3CCC4=CC(=O)C=C[C@]4(C)[C@@]3(F)[C@@H](O)C[C@]2(C)[C@H]1C(=O)CO | inactive | inactive | inactive | inactive | 
COc1cc(OC)cc(OC)c1 | inactive | inactive | inactive | inactive | 
CCN(CC)C(=O)N1CCN(C)CC1 | inactive | inactive | inactive | inactive | 
Cc1c(C(N)=O)cc([N+](=O)[O-])cc1[N+](=O)[O-] | inactive | inactive | inactive | inactive | 
CCN(CC)C(=O)/C(C#N)=C/c1cc(O)c(O)c([N+](=O)[O-])c1 | inactive | inactive | inactive | inactive | 
CCCCC1=NC2(CCCC2)C(=O)N1Cc1ccc(-c2ccccc2-c2nn[nH]n2)cc1 | inactive | inactive | inactive | inactive | inactive
CCC(C(=O)OCCN(CC)CC)c1ccccc1 (configuration not stated) | inactive | inactive | inactive | inactive | 
CCN1CCCC1=O | inactive | inactive | inactive | inactive | 
